Most compounds without a hit are left out; they make up all but 2.1% or so of the library.
ADAM10 inh = ADAM10 inhibition, QFRET primary screen; O14672; recombinant ADAM10, EDANS/DABCYL FRET peptide cleavage, 3 h; inhibition, % at 7 µM; 370,000 tested, 0.62% active; AID 720582;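 active = inhibition above a per-campaign cutoff equal to the mean of compounds falling between control-based bounds plus 3 SD, cut at about 20% in these data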
Rce1 inh = yeast Ras-converting enzyme inhibition; calls only; 290,000 tested, 0.27% active; yeast membranes, quenched prenylated peptide cleavage fluorescence; Q03530;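 active = fall in fluorescence gain of 50% or more versus controls, with final raw signal at or below 3038400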
PLC-gamma1 inh = inhibitors of human phospholipase C gamma1; purified PLC-gamma1, fluorogenic substrate, fluorescence; inhibition, % at 12.2 µM; 370,000 tested, 0.84% active; AID 720700; in the data active = inhibition above about 9.5%
Target sequence (P19174 whole entry, looked up): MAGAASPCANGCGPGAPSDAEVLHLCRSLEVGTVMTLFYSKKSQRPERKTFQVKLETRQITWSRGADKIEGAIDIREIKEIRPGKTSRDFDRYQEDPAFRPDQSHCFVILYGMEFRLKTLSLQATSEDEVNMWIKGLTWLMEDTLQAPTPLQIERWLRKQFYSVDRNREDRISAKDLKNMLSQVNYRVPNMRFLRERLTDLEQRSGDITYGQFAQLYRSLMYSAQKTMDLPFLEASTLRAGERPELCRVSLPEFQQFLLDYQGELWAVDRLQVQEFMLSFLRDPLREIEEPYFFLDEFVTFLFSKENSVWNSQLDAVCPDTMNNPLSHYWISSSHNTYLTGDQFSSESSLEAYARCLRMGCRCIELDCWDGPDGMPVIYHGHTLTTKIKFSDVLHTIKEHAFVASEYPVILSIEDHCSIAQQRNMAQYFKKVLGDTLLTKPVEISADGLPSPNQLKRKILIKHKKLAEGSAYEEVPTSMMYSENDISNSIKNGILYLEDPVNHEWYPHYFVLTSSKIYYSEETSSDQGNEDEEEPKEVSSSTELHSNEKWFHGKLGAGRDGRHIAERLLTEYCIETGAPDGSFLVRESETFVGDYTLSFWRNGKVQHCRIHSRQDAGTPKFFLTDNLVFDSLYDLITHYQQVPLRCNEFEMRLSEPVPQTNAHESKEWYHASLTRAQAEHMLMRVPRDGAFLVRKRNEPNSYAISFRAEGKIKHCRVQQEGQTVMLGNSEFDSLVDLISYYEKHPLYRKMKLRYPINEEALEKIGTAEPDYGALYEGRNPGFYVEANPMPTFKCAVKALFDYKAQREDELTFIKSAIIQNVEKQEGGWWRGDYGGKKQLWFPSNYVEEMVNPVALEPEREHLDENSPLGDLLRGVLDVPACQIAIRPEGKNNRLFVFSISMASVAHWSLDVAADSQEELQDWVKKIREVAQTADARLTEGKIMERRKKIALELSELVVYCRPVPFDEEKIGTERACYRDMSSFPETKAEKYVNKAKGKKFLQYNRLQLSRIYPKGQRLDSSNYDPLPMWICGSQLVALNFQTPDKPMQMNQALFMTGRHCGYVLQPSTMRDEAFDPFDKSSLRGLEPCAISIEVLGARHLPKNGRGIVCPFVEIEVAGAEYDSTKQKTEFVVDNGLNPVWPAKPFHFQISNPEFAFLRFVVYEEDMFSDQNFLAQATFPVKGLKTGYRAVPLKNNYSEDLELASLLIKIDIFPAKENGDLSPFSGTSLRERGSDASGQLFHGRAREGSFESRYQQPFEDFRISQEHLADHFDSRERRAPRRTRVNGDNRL
ADAM17 inh = ADAM17 inhibition, QFRET primary screen | AID 720648 | inhibition, % at 6.95 µM | 370,000 tested, 0.83% active | recombinant ADAM17, EDANS/DABCYL FRET peptide cleavage;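 active = inhibition above the mean of compounds lying between control limits plus 3 SD, set per campaign, cut at about 8.5% in these data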
PLCb3 inh = inhibitors of human phospholipase C beta3; Q01970; 370,000 tested, 0.18% active; inhibition, % at 12.2 µM; Purified PLC-beta3, fluorogenic substrate, fluorescence
ADAM10 confirm = confirmation of inhibitors of human ADAM10. shares compounds with ADAM10 inh. inhibition, % at 6.95 µM. ADAM10 QFRET peptide cleavage, EDANS fluorescence. 2,100 tested, 1% active. AID 743208;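 active = inhibition above about 20% chosen separately for each screening run, limit read from the data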
ADAM17 ctr = inhibits human ADAM17 in ADAM10 exosite counter-screen; shares compounds with ADAM10 inh; ADAM17 QFRET peptide cleavage, EDANS fluorescence; inhibition, % at 6.95 µM; 2,100 tested, 0.5% active; AID 743214;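 active = mean triplicate inhibition above the solvent-only control wells' mean plus 3 SD, cut at about 12% in these data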
ADAM10 ctr = inhibits human ADAM10 in ADAM17 exosite counter-screen | shares compounds with ADAM17 inh | recombinant ADAM10, EDANS/DABCYL FRET peptide cleavage, 3 h | inhibition, % at 6.95 µM | 2,900 tested, 47% active | AID 743256;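 active = mean inhibition over the triplicate runs exceeds the activity threshold set in the earlier primary screen, cut at about 20% in these data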
ADAM17 confirm = human ADAM17 inhibition, confirmation; shares compounds with ADAM17 inh; recombinant ADAM17, EDANS/DABCYL QFRET peptide cleavage; inhibition, % at 6.95 µM; 2,900 tested, 65% active; AID 743257;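 active = mean inhibition across replicates above the hit cutoff set in the primary screen, cut at about 8.5% in these data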
PLCgamma1 ctr = inhibits human PLC-gamma1 in PLC-beta3 counter-screen. 3,300 tested, 3.1% active. AID 743258. shares compounds with PLC-gamma1 inh. inhibition, % at 12.3 µM. purified PLC-gamma1, fluorogenic substrate, fluorescence; in the data active = inhibition above about 9.5%
PLCb3 confirm = confirmation of human PLC-beta3 inhibitors; AID 743261; inhibition, % at 12.3 µM; 3,300 tested, 1% active; purified PLC-beta3, fluorogenic substrate fluorescence; shares compounds with PLC-gamma1 inh
Hits are given with their value; . = inactive; / = not tested or not shown. Rule as the data show it, unless noted: active = inhibition above about 11%; inactive = the rest.

SMILES	ADAM10 inh	Rce1 inh	PLC-gamma1 inh	ADAM17 inh	PLCb3 inh	ADAM10 confirm	ADAM17 ctr	ADAM10 ctr	ADAM17 confirm	PLCgamma1 ctr	PLCb3 confirm
COc1ccc(C(c2nnnn2Cc2ccccc2)N2CCN(C/C=C/c3ccccc3)CC2)cc1 (configuration not stated)	24	/	14	12	.	.	.	.	11	.	.
Cc1cc(Cl)ccc1NC(=S)NCCc1ccc(Cl)cc1	25.4	.	.	9.8	.	.	.	.	.	/	/
CCC(=O)N1CCCC1(C)C(=O)Nc1ccc(C)c(C)c1 (configuration not stated)	.	/	.	.	.	/	/	/	/	/	/
CCN1C(=O)[C@H]2[C@@H](c3ccc(OC)cc3)N3C(=O)CN(CCOC)C(=O)[C@@]3(Cc3ccccc3)[C@H]2C1=O	.	.	.	.	.	/	/	/	/	/	/
Cc1ccc(S(=O)(=O)N2CCOC2CNC(=O)C(=O)NCCc2ccccc2)cc1 (configuration not stated)	.	.	.	.	.	/	/	/	/	/	/
COC(=O)c1ccc(Cl)c(NC(=O)CN(c2ccc(OC)cc2)S(=O)(=O)c2ccccc2)c1	35	.	13	18	.	.	.	26	16	.	.
Cc1ccc(NC(=O)C2CCN(S(=O)(=O)c3ccc4c(c3)NC(=O)C(C)S4)CC2)cc1Cl (configuration not stated)	24	.	.	9.4	.	.	.	47	24	/	/
Cc1ccc(Cn2nnc3c(=O)[nH]c(C4CCN(S(=O)(=O)c5cc(C)ccc5C)CC4)nc32)cc1	43	.	12	15	.	.	.	25	11	.	.
CC(C)C1S/C(=N/N=C/c2cccs2)NC1=O (configuration not stated)	29	.	13	9.4	.	.	.	.	.	.	.
O=C(Nc1ccc(C(F)(F)F)cc1)OC1CC2CC1[C@H]1CCCCN1[C@H]2Cc1ccccc1 (some centres not stated)	.	/	.	.	.	/	/	/	/	/	/
CCCCCc1c(-c2ccc(F)cc2F)ncn1CCc1ccccc1OC	.	/	.	.	.	/	/	/	/	/	/
COc1ccc(S(=O)(=O)N(C)C[C@@H]2Oc3c(NC(=O)Nc4cccc5ccccc45)cccc3C(=O)N([C@@H](C)CO)C[C@H]2C)cc1	.	/	.	.	.	/	/	/	/	/	/
O=C(CSC1CS(=O)(=O)c2cc([N+](=O)[O-])ccc21)NNC(=O)c1ccccc1 (configuration not stated)	24	.	10.0	.	.	.	.	/	/	.	.
COc1ccc([C@@H]2[C@@H]3C(=O)N(C(C)(C)C)C(=O)[C@@H]3[C@]3(Cc4ccccc4)C(=O)N(c4cccc(Cl)c4)C(=O)N23)cc1	37	.	9.6	9.8	.	.	.	26	15	.	.
COC(=O)C(NC(=O)c1ccccc1C)(Nc1ncc(S(=O)(=O)c2ccc([N+](=O)[O-])cc2)s1)C(F)(F)F (configuration not stated)	33	.	12	12	.	.	.	.	.	.	.
CN1CCN(C(=O)C2=C[C@@H](c3csc4ccccc34)C[C@@H](OCc3ccc(CO)cc3)O2)CC1	.	.	.	.	.	/	/	/	/	/	/
CN1C(=O)c2cc(NS(=O)(=O)c3ccc(F)cc3)ccc2OC[C@H]2O[C@@H](CC(=O)NCC(F)(F)F)CC[C@@H]21	26	/	12	.	.	.	.	/	/	13	17
CS(=O)(=O)N1CCC(C(=O)NCc2ccncc2)CC1	.	.	.	.	.	/	/	/	/	/	/
O=[N+]([O-])c1cccc(-c2nc(-c3cccs3)c(-c3cccs3)[nH]2)c1	.	.	.	.	.	/	/	/	/	/	/
O=C(/C=C/c1ccc(Cl)cc1)N1CCN(c2c(Cl)cccc2[N+](=O)[O-])CC1	23	.	17	12	.	.	.	.	8.7	.	.
COc1ccc(CCN(C)C(=O)C(CCSC)NC(=O)c2ccco2)cc1OC (configuration not stated)	.	/	.	.	.	/	/	/	/	/	/
COC(=O)[C@]12C[C@H](CC(=O)NCCCN3CCCC3=O)C(=O)N(Cc3ccc(Cl)cc3Cl)C1=C[C@H](C(C)C)O[C@@H]2C1CC1	.	/	.	.	.	/	/	/	/	/	/
COc1ccccc1NC(=O)c1ccc(NC(=O)CSc2ncn[nH]2)cc1	.	.	.	.	.	/	/	/	/	/	/
COc1cc(C(c2c(C)[nH][nH]c2=O)c2c(C)[nH][nH]c2=O)cc([N+](=O)[O-])c1O	20	.	15	10	.	.	.	.	.	.	.
C=C1CCN(CC(=O)OC)S(=O)(=O)c2ccccc21	.	.	.	.	.	/	/	/	/	/	/
SMILES	ADAM10 inh	Rce1 inh	PLC-gamma1 inh	ADAM17 inh	PLCb3 inh	ADAM10 confirm	ADAM17 ctr	ADAM10 ctr	ADAM17 confirm	PLCgamma1 ctr	PLCb3 confirm
CC(C)(C)NC(=O)C(c1ccc(-c2ccccc2)cc1)N(C[C@H]1CC[C@@H]([C@@H]2CC[C@H](CO)O2)O1)C(=O)c1ccc(C(C)(C)C)cc1 (some centres not stated)	20.3	/	.	11.6	.	.	.	37.1	18.7	/	/
CCN(CC)Cc1c(O)ccc2c(=O)c(-c3ccccc3Cl)coc12	.	.	.	.	.	/	/	/	/	/	/
Cc1ccc(Cn2nnc3c(=O)[nH]c(C4CCN(S(=O)(=O)c5ccc(F)cc5)CC4)nc32)cc1	21	.	9.8	.	.	.	.	/	/	.	.
COc1ccc(NC(=O)CN(C)CC(=O)NC(=O)NC2CCCCC2)cc1	.	/	.	.	.	/	/	/	/	/	/
CC(C)C(c1nnnn1Cc1ccccc1)N1CCN(Cc2ccco2)CC1 (configuration not stated)	.	.	.	.	.	/	/	/	/	/	/
COc1ccc(CCNC(=O)Nc2nnc([C@@H]3C[C@H](O)[C@@H](CO)O3)s2)cc1OC	.	/	.	.	.	/	/	/	/	/	/
Cc1cc(Nc2ccc(Cl)cc2)n(-c2cccc(Cl)c2)n1	24	.	12	9.8	.	.	.	.	11	.	.
C#CCN(C[C@H]1[C@H](OC(=O)NCc2ccccc2F)[C@H](OC(=O)NCc2ccccc2F)C[C@H]2C(=O)N(c3ccccc3)C(=O)[C@@H]12)S(=O)(=O)c1ccc(C)cc1	29	/	.	9.0	.	.	.	.	.	/	/
O=C(Nc1ccc(N2CCOCC2)cc1)c1csc([C@@H]2O[C@H](CO)[C@H](O)[C@H](O)[C@H]2O)n1	.	/	.	.	.	/	/	/	/	/	/
Cc1nn(Cc2ccccc2Cl)c2sc(C(=O)NCc3ccc4c(c3)OCO4)cc12	23.4	.	.	11.7	.	.	.	.	12.0	/	/
O=C(Nc1ccc2c(c1)OCCO2)C(c1ccnc2ccccc12)N1CCN(c2ccc(F)cc2)CC1 (configuration not stated)	.	/	.	.	.	/	/	/	/	/	/
COc1ccc(Oc2cn[nH]c2-c2ccc(O)cc2O)cc1	.	.	.	.	.	/	/	/	/	/	/
